PubChem BioAssay AID1159580 (chemical genetic matrix, 2015)
The whole screen tested about 5,500 compounds, of which about 2,000 (36%) were called active. About 18% were inconclusive and are not listed. No stated cut-off is given here; in the data, active means normalized growth mostly below about 0.91 (no sharp cut-off); inconclusive means no clear call, values can overlap the other calls; inactive means mostly above about 0.92. The list shows a part of the results.

Assay: chemical genetic growth profiling, strain panel (AID 1159580);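 further: tested at 20 µM; growth read once vehicle control cultures reached saturation at 30 °C; 1 = growth at the plate median or of vehicle wells; lower values mean less growth of the strain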
Settings: S. cerevisiae deletion strains, growth OD

Measured: normalized growth

O=C(O)CSCc1ccccc1
inactive: locus YAL013W, strain DEP1, hits give low values 1.01 | locus YBR229C, strain ROT2, hits give low values 1 | locus YCL061C, strain MRC1, hits give low values 0.991 | locus YDL101C, strain DUN1, hits give low values 1.02 | locus YDL134C, strain PPH21, hits give low values 0.986 | locus YDR150W, strain NUM1, hits give low values 0.98 | locus YEL061C, strain CIN8, hits give low values 1.01 | locus YGR078C, strain PAC10, hits give low values 0.976 | locus YHR030C, strain SLT2, hits give low values 1.07 | locus YHR087W, strain rtc3, hits give low values 0.99 | locus YJR043C, strain POL32, hits give low values 1.03 | locus YJR075W, strain HOC1, hits give low values 0.971 | locus YLR039C, strain RIC1, hits give low values 1.07 | locus YLR058C, strain SHM2 (second series), hits give low values 0.993 | locus YLR085C, strain ARP6, hits give low values 1.03 | locus YLR262C, strain YPT6, hits give low values 1.04 | locus YML094W, strain GIM5, hits give low values 1.03 | locus YMR219W, strain ESC1, hits give low values 0.997 | locus YMR263W, strain SAP30, hits give low values 1 | locus YNL128W, strain TEP1, hits give low values 0.986 | locus YNL153C, strain GIM3, hits give low values 0.997 | locus YNL298W, strain CLA4 (second series), hits give low values 1.05 | locus YNL322C, strain KRE1, hits give low values 0.991 | locus YNR030W, strain Alg12, hits give low values 1.02 | locus YPL055C, strain LGE1, hits give low values 0.958 | locus YPL241C, strain CIN2, hits give low values 1 | locus YPR135W, strain CTF4, hits give low values 0.976
